Source: PubChem BioAssay
In the library only some 3.4% were active in any assay of this set; here they are far more common.
PAX8 inh HTS: inhibitors of PAX8-driven TPO luciferase reporter, primary screen, RMG-I cells, single concentration. SteadyGlo, 24 h. inhibition, % at 12.6 µM. 1.2% of 360,000 active;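 active = mean replicate inhibition at least 60% with every replicate also reaching 60%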;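 note: luciferase light reporting Pax8 driven TPO promoter activity; plate controls were median of neutral control wells for no effect and mitoxantrone controls for full effect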
EWS-Fli inh: EWS/Fli-driven NR0B1 reporter inhibitors, primary screen, A673 cells, NR0B1 luciferase, luminescence, MLPCN library. viability-normalised. inhibition, % at 12.6 µM. 0.67% of 350,000 active. AID 651661, 2012;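 active = mean inhibition of at least 50% after viability correction, with every replicate also passing that limit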;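 note: firefly luciferase signal divided by Alamar Blue viability fluorescence both relative to DMSO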
Ecoli rRNA inh: reduced GFP signal of wild-type E. coli, primary screen, bacterial rRNA inhibitor project, GFP/RFP fluorescence, OD600, single point | E. coli WT GFP vs humanized-ribosome RFP mutants, 24 h; hits give low values; DMSO median 0, no signal -100 | GFP signal change (wild-type ribosome), % (concentration not given with the values) | 1.6% of 350,000 active | AID 720706, 2013;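 active = significant combined selectivity score with lowered wild-type GFP, culture density cut under 30%, mutant RFP and density less affected; inactive = any of these conditions unmet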
SIRT5 inh: SIRT5 desuccinylase inhibitors, primary screen, biochemical, fluorescence imaging, single point, set 5; Purified SirT5, succinyl-peptide AMC, trypsin-coupled fluorescence; inhibition, % at 15 µM; NAD-dependent protein deacylase sirtuin-5, mitochondrial (Homo sapiens), Q9NXA8; AID 652115, 2013; 1.1% of 330,000 active; in the data active = inhibition above about 15%
Target sequence (Q9NXA8 whole entry, looked up): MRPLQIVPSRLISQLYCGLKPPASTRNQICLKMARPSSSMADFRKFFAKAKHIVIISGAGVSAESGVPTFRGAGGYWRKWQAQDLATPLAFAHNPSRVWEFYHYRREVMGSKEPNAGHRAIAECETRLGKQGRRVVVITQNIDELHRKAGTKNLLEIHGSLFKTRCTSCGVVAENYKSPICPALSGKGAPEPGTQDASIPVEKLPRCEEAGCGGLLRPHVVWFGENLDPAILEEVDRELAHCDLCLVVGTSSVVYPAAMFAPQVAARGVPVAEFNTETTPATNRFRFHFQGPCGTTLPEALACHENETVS
LGR2 inh: inhibitors of bursicon-induced LGR2 CRE-luciferase signal, primary screen, cell-based, HEK293, CRE-luciferase reporter, bursicon stimulation | bursicon-stimulated, 4 h | inhibition, % at 9.99 µM | 0.35% of 380,000 active | Drosophila bursicon receptor LGR2 (rickets);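 active = drop in luminescence signal, shown as inhibition above about 50% in the replicate tests, limit read from the data, passing the limit was not always enough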;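 note: agonist challenge used bursicon conditioned medium at about half maximal strength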
PGC1a acetyl inh: inhibitors of PGC1a acetylation signal, primary screen, cell-based, U2OS, AlphaScreen, inhibitor mode; 0.17% of 350,000 active; inhibition, % at 15.6 µM; AlphaScreen anti-acetyl-lysine; with virally co-expressed GCN5 acetyltransferase;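 active = every replicate shows inhibition of at least 40%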;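 note: 0% = neutral control wells and 100% = positive control wells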
The depositor's hits bear a star; ? = inconclusive; nt = no result given.

SMILES	PAX8 inh HTS	EWS-Fli inh	Ecoli rRNA inh	SIRT5 inh	LGR2 inh	PGC1a acetyl inh
CCc1ccc(/C=C2/SC(N3CCOCC3)=NC2=O)cc1	-7	-33	-19*	-1	-12	10
Cc1ccc(-c2cc(C(=O)N3CCOCC3)no2)cc1	9	54*	0	-4	63*	nt
COc1ccc(S(=O)(=O)Nc2ccc3c(c2)C(=O)N([C@@H](C)CO)C[C@H](C)[C@@H](CN(C)Cc2ccc(C(F)(F)F)cc2)OCCCC[C@@H](C)O3)cc1	110*	32	-3	13	9	-2
CN(C)CC#Cc1ccc([C@@H]2[C@@H](CO)N3C(=O)CN(C(=O)c4cccc(F)c4)C[C@@H]23)cc1	-3	6	3	22*	-22	1
Cc1ccc(S(=O)(=O)N/N=C\c2cn(CC(N)=O)c3ccccc23)cc1C	9	6	-23*	-5	-8	nt
CC(C)CC#Cc1ccc2c(c1)O[C@@H](CN(C)C(=O)Nc1ccccc1)[C@@H](C)CN([C@@H](C)CO)S2(=O)=O	nt	21	-3	3	19	4
CO[C@@H]1CN(C)C(=O)c2ccc(NS(C)(=O)=O)cc2OC[C@@H](C)N(CC2CCCCC2)C[C@H]1C	nt	2	-2	nt	16	-10
C[C@@H]1CN([C@H](C)CO)C(=O)c2cccc(NC(=O)CCCCCC(=O)Nc3ccccc3N)c2O[C@H]1CN(C)Cc1ccc(-c2ccccc2)cc1	nt	9	4	17*	10	4
COc1ccc(S(=O)(=O)N(C)C[C@@H]2OCCCC[C@H](C)Oc3ccc(NS(=O)(=O)c4ccc(Cl)cc4)cc3C(=O)N([C@@H](C)CO)C[C@@H]2C)cc1	64*	-8	2	7	?	5
Cn1cnc([N+](=O)[O-])c1S(=O)(=O)Oc1ccc(Cl)cc1	110*	64*	nt	-2	-9	-45
COc1ccc(-n2c(O)c(/C=C3\C=Nc4ccccc43)c(=O)[nH]c2=O)cc1	20	7	-27	39*	3	-11
COc1ccc2c3c(n(C)c2c1)[C@@H](CO)N(S(C)(=O)=O)CC31CN(C(=O)C2CC2)C1	nt	1	-2	nt	-16	8
CN1C(=O)c2cc(NC(=O)C3CCOCC3)ccc2OC[C@@H]2O[C@H](CC(=O)NC3CCCC3)CC[C@@H]21	-18	4	1	-2	6	2
C[C@@H]1CCCCO[C@@H](CN(C)Cc2ccc(C(F)(F)F)cc2)[C@@H](C)CN([C@H](C)CO)C(=O)c2cc(NS(=O)(=O)c3ccc(F)cc3)ccc2O1	-2	-14	6	4	15	-1
CC(=O)c1cc(NC(=O)c2cccc(C(F)(F)F)c2)c(=O)oc1C	89*	45	5	-3	16	0
Cc1ccc(C2(C)NC(=O)N(CCOc3ccccc3)C2=O)cc1 (stereo not given)	nt	nt	-33*	3	5	nt
Cc1csc(NC(=O)c2ccc(N3CCCC3=O)cc2)n1	51	47	15	-2	90*	nt
O=C1N[C@@H](Cc2ccccc2)COCc2cn(nn2)CC[C@H]1Cc1ccc(Cl)cc1	nt	nt	1	nt	nt	nt
CCOCc1c(C(=O)NC2=Nc3ccccc3NC(CC)=C2C(=O)OCC)oc2ccccc12	80*	-8	7	-1	39	-10
CCN(CC)CCCN(C(=O)c1ccc(OC)cc1)c1nc(-c2ccc(OC)cc2)cs1	12	23	-35*	-2	15	-1
COc1ccc(NC(=O)C2CCCN(CCCc3ccccc3)C2)cc1OCC(C)C (stereo not given)	40	61*	-48	0	4	-23
